Records with an inconclusive call do not appear. A call without a number means that no potency is given here. Active and inactive are the calls of the source. Calls come from the whole dose curve; as a rule, active = well fitted inhibition curve with a large enough effect; inconclusive = small, poorly fitted or top-dose-only effect; inactive = flat fitted curve, though single readings scatter.
Potency is the fitted concentration of half-maximal effect.

The test system of this experiment is ICS. The experiment in a line: qHTS profiling for inhibitors of Plasmodium falciparum proliferation (AID 504749). Note: nearly all actives have a fitted effect of over 60% in size. Conditions: P. falciparum in erythrocytes, SYBR Green DNA, 72 h; series mostly up to 28.7 µM. The method, boiled down: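 SYBR Green fluorescence (ex 485 nm, em 535 nm) reports parasite DNA after 72 h compound exposure of infected red cells at 0.3% parasitemia, 2.5% hematocrit; signal normalized to 0.29 uM artemisinin and vehicle wells.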
For orientation: Quantitative high-throughput screening tests each substance at several concentrations.
Regarding `CO/N=C(/C(=O)N[C@@H]1C(=O)N2C(C(=O)O)=CCS[C@H]12)c1csc(N)n1`, the Potency entry was “inactive”.
In the case of `Cc1cc(CC(C)CC(C)(C)C)n(O)c(=O)c1` (stereo not drawn), the Potency was 2510 nM (active).
To `CC1CCC(C(C)C)C(OC(=O)c2ccccc2O)C1` (stereo not drawn) belongs “inactive”.
To `CO[C@@H]1[C@@H](OC2OC(C)C(OC3CC(C)(O)C(OC(=O)CC(C)C)C(C)O3)C(N(C)C)C2O)[C@@H](CC=O)C[C@@H](C)C(=O)/C=C\C2O[C@H]2C[C@@H](C)OC(=O)C[C@H]1OC(C)=O` (stereo partly drawn) belongs 5010 nM (active).
For the compound `CCC(=O)O[C@@H](OP(=O)(CCCCc1ccccc1)CC(=O)N1C[C@H](C2CCCCC2)C[C@H]1C(=O)O)C(C)C` (stereo partly drawn), the Potency entry was “inactive”.
The same measure for `CC(=O)O[C@@]12CO[C@@H]1C[C@H](O)[C@@]1(C)C(=O)[C@H](O)C3=C(C)[C@@H](OC(=O)C(O)[C@@H](NC(=O)OC(C)(C)C)c4ccccc4)C[C@@](O)([C@@H](OC(=O)c4ccccc4)[C@H]21)C3(C)C` (stereo partly drawn): 112 nM (active).
To `CC1(C)S[C@@H]2[C@H](NC(=O)COc3ccccc3)C(=O)N2[C@H]1C(=O)O` belongs “inactive”; to `CCN1/C(=C/C=C/C=C/c2sc3ccccc3[n+]2CC)Sc2ccccc21`, 1000 nM (active).

The values above are taken from PubChem BioAssay (NCATS).
